{"source": "PubChem BioAssay (Tox21)", "experiment": "Nuclear factor erythroid 2-related factor 2/antioxidant responsive element (Nrf2/ARE) small molecule agonists: qHTS cell viability counter screen in human keratinocytes (AID 1919968); also: nearly all actives have a fitted effect of over 55% in size", "in_short": "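Measured as CellTiter-Fluor fluorescence, this readout tracks cytotoxicity in the same wells as the ARE-luciferase screen. HaCaT reporter cells (1,500/well) received compounds after a 5 h pre-incubation and were exposed for 23 h.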", "note": "Inconclusive results are not listed. Where a call stands in place of a potency, no number is given. The source made the active and inactive calls. Calls follow the shape of the dose curve; as a rule, active = well fitted cell-killing curve with a large enough effect in the repeat runs; inconclusive = weak or mixed curves, or effect the other way; inactive = flat fitted curve, though single readings scatter.", "data": [{"compound": "CC(C)(CC(=O)O)C(=O)O", "values": [{"measurement": "Potency", "result": "inactive"}]}, {"compound": "COS(C)(=O)=O", "values": [{"measurement": "Potency", "result": "inactive"}]}, {"compound": "CCOc1ccc2c(c1)C(C)=CC(C)(C)N2", "values": [{"measurement": "Potency", "result": "inactive"}]}, {"compound": "CC(C)=CCC/C(C)=C/C#N", "values": [{"measurement": "Potency", "result": "inactive"}]}, {"compound": "NCCN1CCNC1=O", "values": [{"measurement": "Potency", "result": "inactive"}]}, {"compound": "CCCCCCOCCOCCO", "values": [{"measurement": "Potency", "result": "inactive"}]}, {"compound": "CCC(OCCCOC)OC(C)=O", "note": "(configuration not stated)", "values": [{"measurement": "Potency", "result": "inactive"}]}, {"compound": "CCN(Cc1cccc(S(=O)(=O)O)c1)c1ccccc1", "values": [{"measurement": "Potency", "result": "inactive"}]}, {"compound": "Nc1ccccc1N", "values": [{"measurement": "Potency", "result": "inactive"}]}, {"compound": "O=C1CCCCC1", "values": [{"measurement": "Potency", "result": "inactive"}]}, {"compound": "CC(C)NCC(O)COc1cccc2ccccc12", "note": "(configuration not stated)", "values": [{"measurement": "Potency", "result": "inactive"}]}, {"compound": "CN(Cc1cnc2nc(N)nc(N)c2n1)c1ccc(C(=O)N[C@@H](CCC(=O)O)C(=O)O)cc1", "values": [{"measurement": "Potency", "result": "inactive"}]}]}
